CYP2C19 act: human CYP2C19 activators, primary screen, biochemical, luminescence; Cytochrome P450 2C19 (Homo sapiens), P33261; recombinant CYP2C19, luciferin-H EGE luminescence; active compounds read high; 0 = fully inhibited enzyme, 1 = untreated enzyme; activation factor at 5 µM; 96,000 tested, under 10 active;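 active = activation factor of at least 2 at 5 µM in the primary screen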;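 note: 0 = wells with 2.5 mM tranylcypromine and 1 = vehicle-only wells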
Pyk2 oligo antag: antagonists of Pyk2 self-association, primary screen, Q293 cells, FERM NanoBiT luminescence, HTS | Protein-tyrosine kinase 2-beta (Homo sapiens), Q14289 | active compounds read low | z-score (the deposit names both 25 µM and 10 µM) | actives 0.83% (n = 99,000) | AID 1347419, 2020;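 active = Z-score of -3 or lower, scaled per plate to the spread of control and sample wells; inactive = z-score above -3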;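 note: negative z-score means lost luminescence so less FERM oligomerization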
Target sequence (Q14289 whole entry, looked up): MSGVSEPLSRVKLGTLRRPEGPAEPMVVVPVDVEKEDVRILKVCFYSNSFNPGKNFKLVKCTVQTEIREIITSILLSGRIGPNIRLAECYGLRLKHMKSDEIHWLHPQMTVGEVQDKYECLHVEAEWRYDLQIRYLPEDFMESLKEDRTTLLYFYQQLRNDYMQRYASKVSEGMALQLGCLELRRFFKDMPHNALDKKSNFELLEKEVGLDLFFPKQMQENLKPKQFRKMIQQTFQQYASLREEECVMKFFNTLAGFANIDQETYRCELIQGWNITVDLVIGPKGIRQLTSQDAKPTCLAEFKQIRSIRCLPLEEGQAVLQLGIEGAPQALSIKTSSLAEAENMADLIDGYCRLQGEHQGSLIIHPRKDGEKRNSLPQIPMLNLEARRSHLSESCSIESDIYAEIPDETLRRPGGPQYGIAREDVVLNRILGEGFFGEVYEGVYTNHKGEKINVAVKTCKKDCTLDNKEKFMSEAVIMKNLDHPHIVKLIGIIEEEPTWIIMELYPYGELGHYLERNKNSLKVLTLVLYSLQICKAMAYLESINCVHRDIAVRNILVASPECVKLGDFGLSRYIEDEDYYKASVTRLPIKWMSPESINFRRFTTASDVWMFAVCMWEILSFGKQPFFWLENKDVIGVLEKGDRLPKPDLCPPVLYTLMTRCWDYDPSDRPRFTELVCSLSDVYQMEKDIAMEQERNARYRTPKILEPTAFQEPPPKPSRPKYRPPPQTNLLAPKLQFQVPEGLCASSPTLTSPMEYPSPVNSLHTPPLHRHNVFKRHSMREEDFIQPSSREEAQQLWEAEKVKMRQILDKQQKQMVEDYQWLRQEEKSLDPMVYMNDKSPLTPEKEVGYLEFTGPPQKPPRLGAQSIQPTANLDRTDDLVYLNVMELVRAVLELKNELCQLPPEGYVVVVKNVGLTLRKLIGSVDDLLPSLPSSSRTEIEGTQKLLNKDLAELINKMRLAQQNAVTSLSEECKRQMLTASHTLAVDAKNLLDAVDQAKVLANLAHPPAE
CYP2C9 activ: human CYP2C9 activators, primary screen, biochemical, luminescence | activation factor at 5 µM | actives 1.4% (n = 96,000) | recombinant CYP2C9, luciferin-H conversion; active compounds read high; factor 1 = untreated enzyme, 0 = blocked | Cytochrome P450 2C9 (Homo sapiens), P11712;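 active = activation factor of 2 or more for CYP2C9 at a 5 µM dose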;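 note: 0 = sulfaphenazole-blocked wells and 1 = vehicle-only wells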
CYP2C19 inhib: blockers of cytochrome P450 2C19 activity – biochemical, luminescence, ADME assay, primary screen. P33261. inhibition, % at 5 µM. CYP2C19 Supersomes, luciferin-H EGE luminescence, 30 min. actives 21% (n = 96,000);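 active = CYP2C19 inhibition above a set limit at 5 µM in the primary screen, cut at about 50% in these data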;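 note: plate controls were negative control wells for no effect and 2.5 mM tranylcypromine positive control for full effect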
CYP2C9 inhib: blockers of cytochrome P450 2C9 activity – biochemical, luminescence, ADME assay, primary screen; actives 20% (n = 96,000); P11712; inhibition, % at 5 µM; CYP2C9 Supersomes, luciferin-H conversion;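 active = blocking of liver enzyme CYP2C9 beyond about 50% at 5 µM, limit read from the data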
Cav3 T inh: Cav3.2 calcium influx blockers – cell-based, Fluo-4 calcium fluorescence, FDSS, MLSMR library, primary screen; Voltage-dependent T-type calcium channel subunit alpha-1H (Homo sapiens), O95180; Cav3.2-expressing cells; active compounds read low; B-score at 10 µM; actives 4% (n = 100,000); AID 449739, 2010;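 active = single-dose well whose peak fluorescence ratio is a statistical outlier from its plate by either plate-standardised score or position-corrected B-score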
* = called active by the depositor; · = not tested or not shown. Rows were chosen to be rich in hits. Some 27% of all compounds tested hit in one or more screens of this group.

SMILES	CYP2C19 act	Pyk2 oligo antag	CYP2C9 activ	CYP2C19 inhib	CYP2C9 inhib	Cav3 T inh
CCOC(=O)N1CCC(n2c(SCC(=O)Nc3ccccc3OC)nc3ccccc3c2=O)CC1	0.1	-2.11	0	90.1*	95.4*	-2.98
COc1ccc(C(=O)NC(=S)NC(C)C)cc1Br	0.4	-1.02	0.8	59.6*	18.5	0.00583
COC(=O)C1=C(C)NC(=O)CC1c1ccc(C(=O)OC)cc1 (stereo unspecified)	0.8	-0.74	0.9	21.3	13.0	0.521
CC(C)(C)c1ccc(C(=O)NC(Cc2ccccc2)C(=O)O)cc1 (stereo unspecified)	1	-0.07	0.9	1.0	8.2	-0.289
CCOC(=O)Nc1ccc(C)cc1Br	1	-0.14	1	-3.6	-2.9	1.37
C/C(=N\NC(=O)c1cccc(Br)c1)c1cccc(NC(=O)c2ccc(C)o2)c1	1.1	-0.71	1	-12.0	2.7	-2.11
Cc1cc(NC(=O)c2c(-c3ccccc3Cl)noc2C)no1	0.8	0.74	0.7	15.2	30.9	-0.585
Cc1oc(-c2ccc3c(c2)OCCO3)cc1C(=O)O	0.1	0.75	0.3	88.1*	72.0*	0.226
CCCCN(C(=O)CNC(=O)c1ccco1)C(C(=O)NC1CCCCC1)c1ccc(OC)cc1OC (stereo unspecified)	0.8	-0.08	0.9	15.7	8.2	0.0181
O=C(O)CCC(=O)N1CCN(c2ccccn2)CC1	1	-0.63	1	0.9	-0.8	·
COC1(OC)N=C(NC(=O)Nc2ccccc2)C2(C#N)C(c3ccccc3)C12C#N (stereo unspecified)	1	0.64	0.9	-3.5	5.3	0.631
CC1CN(c2oc(-c3ccco3)nc2S(=O)(=O)c2ccccc2)CC(C)O1 (stereo unspecified)	1.1	0.66	1	-9.5	-0.3	0.631
CSCCC(NC(=O)OC(C)(C)C)C(=O)Oc1ccc2c(=O)c(-c3ccc4c(c3)OCCO4)coc2c1 (stereo unspecified)	0.8	-2.91	1	18.4	0.1	-0.303
CCOC(=O)C1C(=O)Oc2ccc3ccccc3c2C1C1CCOC1=O (stereo unspecified)	0.4	·	1.8	59.8*	-80.9	-0.0123
Cc1ccccc1OCC(=O)N(Cc1nc(-c2ccccc2)no1)C(C)C	0.4	0.23	0.6	57.3*	39.8	-4.28*
CCOC(=O)N1CCN(C(=S)Nc2cccc(C)c2)CC1	0.7	0.31	1.1	33.9	-6.2	0.593
Cc1nc2c(-c3ccc(F)cc3)c(C)nn2c(C)c1CCC(=O)N1CCC(Cc2ccccc2)CC1	0.7	·	0.5	30.5	51.3*	-6.24*
COc1ccccc1/C=N/NC(=O)c1nnn(-c2nonc2N)c1CSC1=NCCS1	·	0.56	·	·	·	·
Cc1nc2c(-c3ccccc3)c(C)nn2c(C)c1CCC(=O)N1CCOCC1	0.9	0.52	1	10.1	-2.1	1.25
CCOC(=O)c1[nH]c2ccc(F)cc2c1NC(=O)CN1CCc2cc(OC)c(OC)cc2C1	0.3	·	0.2	68.4*	81.4*	·
CCN1CCc2c(C#N)c(N3CCOCC3)nc(NCc3ccccc3)c2C1	0.5	0.38	0.3	46.3	70.4*	-0.0878
O=C(CN(C1CCCCC1)S(=O)(=O)c1ccc(F)cc1)NCc1ccncc1	0.1	-0.32	0.2	85.6*	82.8*	-2.45
CCN(CC)C(=O)C1CCCN(C(=O)Nc2ccccc2)C1 (stereo unspecified)	0.6	1.85	0.8	44.7	21.0	0.391
COc1ccc(OC)c(C(=O)CSc2nnc(Cc3cccs3)n2C)c1	0.1	0.22	0.6	89.3*	35.7	0.704
O=C(Nc1nnc(C2CC2)s1)c1ccncc1	0.8	-0.54	0.4	15.7	55.8*	-0.0234
O=C(CCCCC(=O)N1CCN(c2ccccc2)CC1)N1CCN(c2ccccc2)CC1	0.8	·	0.8	18.2	22.9	·
O=C(Nc1c(C(=O)Nc2ccccc2)cnn1-c1ccccc1)c1ccco1	1.1	0.5	0.7	-5.7	26.4	0.207
CC(NC(=O)Nc1ccccc1)C(c1cccs1)N1CCN(C)CC1 (stereo unspecified)	1	·	1	-2.6	-3.4	0.0951
